The list is not random: actives were taken first. Their share in the collection is about 3.1%.
SIRT5 inh: inhibitors of human sirtuin-5 desuccinylase; 1.1% of 330,000 active; inhibition, % at 15 µM; Q9NXA8; Purified SirT5, succinyl-peptide AMC, trypsin-coupled fluorescence; in the data active means inhibition above about 15%
ERAP1 inh: ERAP1 (human) enzyme inhibition | recombinant ERAP1, Leu-AMC fluorescence, 60 min | inhibition, % at 10.7 µM | Q9NZ08 | 0.15% of 340,000 active;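 active means mean replicate inhibition of at least 30%, or all replicates individually reaching that 30% level; inactive means mean below 30% and not every replicate reaching it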
FGF22 binding-1: FGF22 (human) thermal shift binding | recombinant FGF22 thermal shift, SYPRO orange fluorescence; percent of sucrose octasulfate shift, DMSO zero | AID 651658 | 1.5% of 340,000 active | Q9HCT0 | activity (Tm shift, normalised), % at 9.99 µM;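 active means mean Tm shift, scaled 0 neutral to 100 positive control, at about 1.3% or above, every replicate too, limit read from the data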
Target sequence (Q9HCT0 whole entry, looked up): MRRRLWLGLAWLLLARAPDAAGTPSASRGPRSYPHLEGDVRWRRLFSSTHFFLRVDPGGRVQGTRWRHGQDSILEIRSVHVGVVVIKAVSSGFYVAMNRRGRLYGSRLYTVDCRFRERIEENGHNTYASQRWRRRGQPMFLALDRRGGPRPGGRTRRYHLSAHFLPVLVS
Casp6 inh: blocks human caspase-6 cleavage activity; purified caspase-6, Z-VEID-R110 cleavage fluorescence; AID 686996; inhibition, % at 12.5 µM; 0.53% of 350,000 active;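 active means mean inhibition across replicates at least about 35%, with every replicate also reaching that limit, limit read from the data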
Target sequence (P55212 24-179 limits assumed): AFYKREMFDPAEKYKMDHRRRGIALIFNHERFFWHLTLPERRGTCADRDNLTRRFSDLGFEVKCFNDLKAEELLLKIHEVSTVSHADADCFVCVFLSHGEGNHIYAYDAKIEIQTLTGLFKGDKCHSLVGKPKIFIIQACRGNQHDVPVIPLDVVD
Target sequence (P55212 194-293 limits assumed): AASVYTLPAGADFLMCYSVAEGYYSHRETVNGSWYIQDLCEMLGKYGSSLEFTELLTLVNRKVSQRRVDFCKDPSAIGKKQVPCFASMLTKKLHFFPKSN
FGF22 binding-2: binders of human FGF22 by thermal shift | shares compounds with FGF22 binding-1 | recombinant FGF22 thermal shift, SYPRO orange fluorescence | thermal shift activity, °C (ΔTm) at 38 µM | 2% of 1,000 active | AID 720646;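 active means fitted rise in melting shift crosses a set limit at or below the top valid dose tested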
FGF22 TSA DP: FGF22 (human) binding by thermal shift; shares compounds with FGF22 binding-1; 50 tested, under 10 active; Thermal shift assay, SYPRO orange, melting temperature shift; AID 743017; Tm shift (activity), % at 38 µM;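 active means compounds whose fitted dose curve of melting temperature shift rises past a set threshold within the tested doses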
SYPRO no-protein: compound-only SYPRO artifact for FGF22 binders | shares compounds with FGF22 binding-1 | AC50, µM (top dose mostly 38 µM) | 2% of 1,000 active | compound-only SYPRO orange thermal shift counter-screen, no protein;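 active means rising signal whose fitted curve reaches the 0.54 level within the top valid dose, showing a melting point, actives reach about 13 µM in these data; inactive means the rest, including activity in the opposite direction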; further: value is where the raw curve crosses a fixed level and not half-maximal
Each line names hits and unclear results; the compound was inactive in the other large screens (follow-up assays come after a bar, where shown); ! = not active in a repeat.

CCCNC(=O)COC(=O)c1ccccc1C(=O)N(C)C1CCCCC1	FGF22 binding-1 14 | FGF22 binding-2 inactive | FGF22 TSA DP inactive | SYPRO no-protein inactive
O=C(Nc1ccc(S(=O)(=O)NCc2ccccc2)cc1)c1ccccc1[N+](=O)[O-]	FGF22 binding-1 2.4 | FGF22 binding-2 inactive | SYPRO no-protein inactive
COc1ccc([N+](=O)[O-])cc1/C=N/Nc1nn[nH]n1	FGF22 binding-1 1.5 | FGF22 binding-2 inactive | SYPRO no-protein inactive
Cc1noc(NS(=O)(=O)c2ccc(NC(=O)c3cccc(S(=O)(=O)N(C)c4ccccc4)c3)cc2)c1C	FGF22 binding-1 1.6 | FGF22 binding-2 inactive | SYPRO no-protein inactive
O=C(C[C@H]1CC[C@H](NC(=O)Nc2ccccc2F)[C@H](CO)O1)NCc1ccccc1	none
O=C(c1ccccc1)N1CC(=O)N2[C@H](CO)[C@@H](c3ccc(C#CCC4CCCC4)cc3)[C@H]2C1	none (no result: FGF22 binding-1)
CCOC(=O)[C@@H]1[C@H]2COc3cc(OC)ccc3[C@H]2N2C(=O)N(c3ccc(C)cc3)C(=O)[C@]12C	FGF22 binding-1 1.6 (no result: SIRT5 inh) | FGF22 binding-2 inactive | SYPRO no-protein inactive
CCOC(=O)c1c(C)n2c3c(cc(C)cc13)CCC2	none
NC(=O)c1ccsc1NC(=O)COC(=O)Cc1c[nH]c2ccccc12	FGF22 binding-1 1.8 | SYPRO no-protein inactive
CC(C)CC(=O)Nc1ccc(C(=O)CN2C(=O)NC3(CCOc4ccccc43)C2=O)cc1 (stereo not given)	FGF22 binding-1 1.9 | FGF22 binding-2 inactive | SYPRO no-protein inactive
O=C(C[C@H]1C[C@@H]2c3cc(NC(=O)c4ccc5c(c4)OCO5)ccc3O[C@@H]2[C@H](CO)O1)NCc1ccccn1	none
CCN(C(=O)CSc1nnc(-c2ccc(F)cc2)c2ccccc12)C1CCS(=O)(=O)C1 (stereo not given)	none
C[C@H]1CN([C@@H](C)CO)C(=O)c2cccc(NS(C)(=O)=O)c2O[C@H]1CN(C)C(=O)Nc1cccc2ccccc12	none
Cc1ccc(Cl)cc1NS(=O)(=O)c1ccc2c(c1)NC(=O)C(C)C(=O)N2 (stereo not given)	FGF22 binding-1 1.9 | FGF22 binding-2 inactive | SYPRO no-protein inactive
O=C(O)Cc1ccc(NC(=O)c2ccc(Cl)c(Cl)c2)cc1	FGF22 binding-1 1.8 | FGF22 binding-2 inactive | FGF22 TSA DP inactive | SYPRO no-protein inactive
O=C(NCCc1c[nH]c2ccccc12)c1ccc(Cl)cc1	FGF22 binding-1 2.4 | FGF22 binding-2 inactive | FGF22 TSA DP inactive | SYPRO no-protein inactive
COC(=O)CN1C(=S)N(c2ccc(Cl)cc2)C(=O)C1CC(=O)Nc1ccc(F)cc1 (stereo not given)	FGF22 binding-1 1.9 | FGF22 binding-2 inactive | SYPRO no-protein inactive
CCOc1cc(/C=C\[N+](=O)[O-])ccc1OCC(=O)N1CCOCC1	none
Cc1noc(C)c1S(=O)(=O)N(C)C[C@H]1OCCCC[C@@H](C)Oc2ccc(NS(=O)(=O)c3cccs3)cc2C(=O)N([C@@H](C)CO)C[C@@H]1C	none
Cc1cccnc1NC(=O)CCCN1C(=O)c2ccccc2C1=O	FGF22 binding-1 17 | FGF22 binding-2 inactive | SYPRO no-protein inactive
CCCc1c(C(=O)N/N=C(\C)c2ccc3c(c2)OCO3)nnn1-c1nonc1N	none
COc1ccccc1C(=O)Nc1ccc2c(c1)C(=O)N(C)[C@@H]1CC[C@@H](CC(=O)NCCc3ccncc3)O[C@H]1CO2	none
CO[C@H]1CN(C)C(=O)c2ccc(NC(=O)NC(C)C)cc2OC[C@@H](C)N(C(=O)CC2CC2)C[C@@H]1C	none
Cn1cnc(S(=O)(=O)N[C@H]2C=C[C@@H](CC(=O)N3CCN(c4ccccc4)CC3)O[C@@H]2CO)c1	none
O=C(NNC(=O)c1ccccc1F)c1ccc(NS(=O)(=O)c2ccc(F)cc2)cc1	FGF22 binding-1 1.8 | FGF22 binding-2 inactive | SYPRO no-protein inactive
COc1ccc(/C=N/NC(=O)c2ccc(CSc3nncn3C)cc2)cc1OC	none
CCOC(=O)C1(CCCc2ccccc2)CCN(C(=O)CSC)CC1	none
COc1ccc(S(=O)(=O)Nc2ccc3c(c2)C(=O)N([C@@H](C)CO)C[C@@H](C)[C@@H](CN(C)C(=O)Cc2ccccc2)OCCCC[C@@H](C)O3)cc1	none
C[C@H]1CN([C@@H](C)CO)C(=O)c2cc(NS(=O)(=O)c3cn(C)cn3)ccc2O[C@H]1CN(C)Cc1ccccc1	FGF22 binding-1 24 | FGF22 binding-2 inactive | SYPRO no-protein inactive
C[C@H](CO)N1C[C@H](C)[C@H](CN(C)S(=O)(=O)c2ccc(Cl)cc2)Oc2ccc(NC(=O)c3ccncc3)cc2CC1=O	none
CN(c1ccccc1)S(=O)(=O)c1cccc(NC(=O)c2ccc3ncsc3c2)c1	FGF22 binding-1 1.4 | FGF22 binding-2 inactive | SYPRO no-protein inactive
Cc1[nH]c2ccccc2c1/C=N/NC(=O)c1cccc(F)c1	FGF22 binding-1 2.0 | FGF22 binding-2 inactive | SYPRO no-protein inactive
O=S(=O)(N[C@H]1CC[C@H](CCn2cc(C3(O)CCCC3)nn2)O[C@@H]1CO)c1ccccc1	none
CCc1ccc(N2CC(C(=O)OCC(=O)Nc3ccc(C(C)=O)cc3)CC2=O)cc1 (stereo not given)	FGF22 binding-1 1.9 | FGF22 binding-2 inactive | SYPRO no-protein inactive
O=S(=O)(N[C@@H]1CC[C@@H](CCn2cc(C3CC3)nn2)O[C@H]1CO)c1ccc(F)cc1	none
Cc1ccc(-c2nnn(CC(=O)NCCc3ccc4c(c3)OCO4)n2)cc1	FGF22 binding-1 8.9 | FGF22 binding-2 inactive | SYPRO no-protein inactive
CC(C)NC(=O)Nc1ccc2c(c1)C(=O)N([C@H](C)CO)C[C@H](C)[C@H](CN(C)C(=O)Nc1cccc3ccccc13)O2	FGF22 binding-1 18.6 | FGF22 binding-2 inactive | SYPRO no-protein inactive
C[C@@H]1CN([C@H](C)CO)C(=O)Cc2cc(NS(C)(=O)=O)ccc2O[C@@H]1CN(C)Cc1ccc(C(=O)O)cc1	FGF22 binding-1 39 | FGF22 binding-2 inactive | SYPRO no-protein inactive
CC1(C(=O)NS(=O)(=O)c2ccc(Cl)cc2)CCN1C(=O)Cc1ccc(Cl)cc1Cl (stereo not given)	FGF22 binding-1 1.5 | FGF22 binding-2 inactive | SYPRO no-protein inactive
COc1ccccc1CNC(=O)C[C@@H]1CC[C@@H]2[C@H](COC[C@H](O)CN2C(=O)Nc2ccc(C(F)(F)F)cc2)O1	none
C[C@@H]1CN([C@@H](C)CO)C(=O)c2cccc(NS(=O)(=O)c3cn(C)cn3)c2O[C@@H]1CN(C)Cc1ccc(C(F)(F)F)cc1	none
O=C(c1cnccn1)N1CC(=O)N2[C@@H](CO)[C@@H](c3ccc(C#CC4CCCCC4)cc3)[C@@H]2C1	none (no result: FGF22 binding-1)
COc1nsnc1NS(=O)(=O)c1ccc(NC(=S)NC(=O)c2cccnc2)cc1	FGF22 binding-1 1.6 | FGF22 binding-2 inactive | SYPRO no-protein inactive

Screens: PubChem, Broad Institute
